# The list is not random: actives were taken first. Their share in the collection is about 4.6%.
# Epigenetic derep: regulators of epigenetic silencing causing reporter derepression in mouse cells; murine LDR cells, GFP reporter derepression, 30 h; Potency, µM (series often up to 53.9 µM), for inactives: at the highest dose GFP activation, actives largely listed as activators; 0.2% of 280,000 active; AID 1865; active means well fitted activation curve with a large enough effect; inconclusive means small, poorly fitted or top-dose-only effect; further: potency means the concentration at half of the fitted maximal effect; % of control where 0% means no effect; nearly all actives have a fitted effect of over 60% in size
#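 Murine LDR cells bearing a silenced CMV-driven GFP reporter were exposed to compound for 30 h at 37 C. After PBS washes, GFP-positive cells (20-120 um objects) counted by laser-scanning microplate cytometry.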
# D1 antagonist: antagonists of human D1 dopamine receptor; 3.2% of 360,000 active; AID 504652; activity change, negative = inhibition, % at 10 µM; P21728; HEK293 TREx D1 cells, calcium flux, dopamine EC80; active compounds read low; in the data active means activity change below about -30%; further: on the % scale 0 is the no-effect control and ±100 the full control effect
# Target sequence (P21728 whole entry, looked up): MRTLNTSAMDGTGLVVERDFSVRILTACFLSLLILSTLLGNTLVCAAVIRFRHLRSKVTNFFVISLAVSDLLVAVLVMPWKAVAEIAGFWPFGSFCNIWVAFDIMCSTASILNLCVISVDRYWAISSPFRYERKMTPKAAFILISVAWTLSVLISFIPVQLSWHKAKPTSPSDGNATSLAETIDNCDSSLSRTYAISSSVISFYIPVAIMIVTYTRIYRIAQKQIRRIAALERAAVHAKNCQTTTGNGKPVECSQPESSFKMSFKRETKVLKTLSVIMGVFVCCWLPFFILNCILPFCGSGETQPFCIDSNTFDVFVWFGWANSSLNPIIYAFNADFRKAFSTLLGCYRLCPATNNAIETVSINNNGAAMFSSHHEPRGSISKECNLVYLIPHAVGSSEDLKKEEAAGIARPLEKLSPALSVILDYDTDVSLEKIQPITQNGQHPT
#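 Compound effects on dopamine-evoked calcium signalling were measured in tetracycline-induced HEK293 Trex D1 cells. Dopamine at EC80 followed a 180 s compound pre-read, and fluorescence was tracked kinetically for 180 s more.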
# D1 agonist: agonists of human D1 dopamine receptor; activation, % at 2 µM; 1% of 360,000 active; P21728; HEK293 T-REx D1 cells, calcium flux, agonist mode; AID 504660; further: 0% is about no effect
#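 Tetracycline-induced HEK293 TREx D1 cells, force-coupled to calcium signalling, were dye-loaded with a no-wash calcium kit. Compound was pin-added after a 10 s baseline. Fluorescence was read kinetically at 1 cycle/s for 180 s, with calcium rises flagged as agonism.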
# TRHR ag: TRH receptor (human) agonism. 0.18% of 360,000 active. AID 493084. activation, % at 2 µM. TRHR cells, calcium flux fluo-8, FDSS agonist mode; further: 0% is about no effect
#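 TRHR-expressing cells loaded with fluo-8 calcium dye; 23 nL library compound pin-transferred, kinetic FDSS fluorescence (Ex 480/Em 530) recorded about 180 s for agonist-induced calcium release, before a 10 nM TRH EC20 addition for potentiator mode.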
# D1 PAM: potentiators of human D1 dopamine receptor. AID 504651. potentiation, % at 10 µM. 0.036% of 360,000 active. P21728. HEK293 TREx D1 cells, calcium flux, dopamine EC20 potentiation; in the data active means potentiation above about 30%; further: 0% is about no effect
# TRHR enhancer: allosterically enhances the human TRH receptor | P34981 | TRHR cells, fluo-8 calcium fluorescence, EC20 TRH enhancement | enhancement, % at 2 µM | 0.66% of 360,000 active; in the data active means enhancement above about 30%; further: 0% is about no effect
#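 Enhancer read-out: after compound pinning and an initial kinetic agonist-mode read, an EC20 of TRH (10 nM final) was injected and fluo-8 calcium signal (Ex 480/Em 530) followed at 1 s/cycle for 100 cycles in TRHR-expressing cells.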
# Starred values were filed as active, the others as inactive; ? = inconclusive; · = no result shown; ! = not active in a repeat; [ ] = remark or other dose. Unless noted, no stated cut-off is given here; in the data, active means activation above about 30%; inactive means the rest.
SMILES,Epigenetic derep,D1 antagonist,D1 agonist,TRHR ag,D1 PAM,TRHR enhancer
Clc1ccc(OCCCN2CCCCC2)c(Br)c1,10.6%,-62.1*,13.8,1.3,-18.1,2.5
O=C(CN(Cc1ccc(Cl)cc1)C(=O)c1csnn1)NCc1ccccc1,·,-1.6,4.8,0.0,·,6.9
COc1ccc(OCCCSc2ncccn2)cc1,-1.0%,-10.2,3.3,-0.2,-5.7,-3.0
COc1cccc(-n2c(SCC(N)=O)nc3c([nH]c4ccccc43)c2=O)c1,0.0%,-11.4,4.5,-0.4,-4.9,37.1*
CCOc1ccc2nc(NC(=O)c3nc(SC(C)C)ncc3Cl)sc2c1,4.4%,4.2,1.5,2.2,5.0,-0.8
Cc1cc(C)cc(NC(=O)CCCn2c(=O)c3cccn3c3ccccc32)c1,1.4%,-70.5*,4.6,-0.3,-4.7,-3.5
COc1cc(C2C(C(=O)C(C)(C)C)=C(O)C(=O)N2Cc2ccccc2)ccc1O (centres undefined),·,-10.8,2.1,1.3,6.8,-1.7
CC1CCN(C(=O)C(=O)Nc2sc3c(c2C(=O)O)CC(C)(C)OC3)CC1,·,-58.2*,3.0,0.3,7.5,7.3
CC(C)C[C@H](NC(=O)OC(C)(C)C)c1nnc(SCc2cccc(F)c2)o1,-1.1%,-13.4,30.6*,0.1,6.2,4.0
CCOC(=O)C1CCN(S(=O)(=O)c2cc(Br)cc3c2N(C(=O)CC)CC3)CC1,4.8%,8.3,-1.3,0.2,0.9,8.3
COc1ccc(-n2c(O)c(/C=N/NS(=O)(=O)c3ccc(C)cc3)c3ccccc3c2=O)cc1OC,16.1%,-6.2,53.1*,23.1,1.1,1.7
CCOC(=O)c1ccc(N=c2sc(C(=O)OC)cc(=O)n2CCCN2CCOCC2)cc1,?,-40.5*!,3.5,0.3,-8.7,0.1
O=C(NCc1ccco1)c1cc([N+](=O)[O-])cc([N+](=O)[O-])c1,-1.5%,4.9,-0.4,2.1,0.8,11.7
COc1ccc(S(=O)Cc2ccc(C(=O)N3CCN(c4cccc(C)c4C)CC3)o2)cc1 (centres undefined),0.0%,-41.9*!,10.8,-0.4,1.3,-7.4
O=C(CNc1cc(S(=O)(=O)N2CCCC2)ccc1OCC(F)(F)F)Nc1ccc(SC(F)F)cc1,-0.9%,-51.4*,11.4,1.4,-8.4,-7.8
CN(C)CC/C=C1/c2cc(F)ccc2CSc2ccc(F)cc21,-3.0%,-3.9,4.5,1.1,-8.9,3.2
COc1cc(OC)c(-c2nc3cnccc3n2C)cc1OC,-1.7%,-7.5,1.0,-0.1,3.0,18.3
CN1CC=C2C(C#N)=C(N)C(C#N)(C#N)C(CCc3ccccc3)C2C1 (centres undefined),1.2%,-61.8*,8.1,4.6,-8.8,22.2
Cc1ccc(C)c(S(=O)(=O)N2CCNCC2)c1,2.3%,-5.3,11.0,-1.6,6.7,-7.4
CCCCC(=O)NC(c1ccccc1OC)c1ccc2cccnc2c1O (centres undefined),3.55µM*,-4.0,2.7,0.5,-1.3,3.7
COc1ccc(CCNC(=O)CSc2nnc(-c3ccc(C)cc3)c(-c3ccc(C)cc3)n2)cc1OC,5.9%,-4.5,-2.3,-0.2,-0.2,-9.3
Cc1cc(/C=C2\C(=N)N3C(SCc4ccccc4)=NSC3=NC2=O)c(C)n1Cc1ccccc1,0.8%,2.4,2.2,1.3,0.6,-2.5
CCC(C)NC(=O)c1ccc2c(c1)N(Cc1cccc(Cl)c1)C(=O)c1ccccc1S2=O (centres undefined),2.6%,-5.8,3.5,0.8,0.8,-10.7
COC(=O)c1ccc(S(=O)(=O)NC(C)(C)C)n1C,-1.0%,-36.8*,1.8,-0.4,1.4,-4.6
CC(C)(C)c1ccc(C(=O)NCCCNC(=O)c2ccco2)cc1,·,-3.5,3.5,-0.3,·,1.3
SMILES,Epigenetic derep,D1 antagonist,D1 agonist,TRHR ag,D1 PAM,TRHR enhancer
Cc1cccc(C)c1Nc1c(-c2ccccn2)nc2c(C)cccn12,1.0%,-48.4*,5.0,-0.4,-1.5,-1.5
Cc1cc(N)n2nc(-c3ccccc3)cc2n1,5.4%,-40.6*,1.3,-0.1,-8.3,3.3
COc1ccc(NS(=O)(=O)c2ccc3c(c2)CCCN3C(=O)C2CCC2)cc1OC,0.0%,-42.2*,6.9,0.3,-6.8,-7.6
O=C1[C@@H]2[C@H]3C(=CC[C@@H]2C(=O)N1Cc1ccccc1)C1(OCCCO1)[C@H]1O[C@@H]1[C@H]3O,0.0%[10.1 µM],·,·,·,·,·
Cc1nc(N2CCc3ccccc3C2)[nH]c(=O)c1Cc1ccccc1,1.1%,-44.4*,2.7,-1.6,-5.5,0.6
N#Cc1c(C(F)(F)F)cc(-c2ccc(Cl)c(Cl)c2)nc1SCCN1CCOCC1,-0.9%,-4.7,4.5,0.9,-7.9,-8.3
Cc1cccc(CNc2ncnc3ccc(-c4cccc(Cl)c4)cc23)c1,·,-16.4,2.8,-0.1,-1.8,6.5
O=C(O)c1ccc(CSc2nnc(SCc3ccccc3)s2)cc1,-1.1%,-47.2*,1.6,-0.1,-4.9,3.5
COc1cc(-c2cc(-c3ccc(F)cc3)nc(N)c2C#N)ccc1O,1.1%,-43.7*,-0.4,0.1,-7.0,0.2
COc1ccccc1C(=O)Nc1ccc(-c2cc(C(F)(F)F)nn2-c2ccccc2)cc1,0.0%,3.2,0.1,3.9,-3.1,-1.6
O=C(Cn1ncc2c(Cl)cccc21)NCc1cccc(F)c1,-2.2%,-81.4*,-0.2,-1.1,-4.5,3.7
CCC(C)(C)n1nnnc1C(c1cc2ccc(OC)cc2[nH]c1=O)N1CCc2ccccc2C1 (centres undefined),-1.2%,-4.1,1.0,0.1,13.2,-0.8
CCOC(=O)c1c(COc2ccccc2)oc2ccc(O)cc12,-3.2%,-27.6,2.1,0.2,-6.3,-5.1
Cc1cc(C)c(-c2n[nH]c3c2C(c2ccccc2F)N(Cc2ccco2)C3=O)c(O)c1 (centres undefined),-6.0%,30.8,5.0,1.4,0.1,8.0
O=C(NCc1cccnc1)c1ccc(COc2ccccc2Br)cc1,-0.2%,7.5,11.6,-1.4,-6.4,-1.3
CCN(CC(=O)Nc1sc2c(c1C#N)CCC(C)C2)CC(=O)NC1CCS(=O)(=O)C1 (centres undefined),-0.2%,-59.6*,8.9,5.8,-13.1,13.1
O=C(c1ccc(C(F)(F)F)cc1)N1CCC(c2noc(-c3ccc(S(=O)(=O)N4CCCC4)cc3)n2)CC1,-3.8%,-0.4,-0.7,0.2,1.2,4.4
COC(=O)c1c(Oc2ccc(Br)cc2)nnc(-c2ccccc2)c1-c1ccccc1,-1.2%,-0.6,4.9,1.6,0.5,-5.8
CCN(CC)C(=O)/C(=C\c1ccc2c(c1)OCO2)NC(=O)c1ccc(Br)cc1,1.0%,-30.0*,-1.3,-0.3,-6.7,6.9
CC1CCN(C(=O)C(=O)Nc2sc3c(c2C(N)=O)CC(C)(C)OC3)CC1,·,-11.7,0.6,0.0,-1.9,-0.8
COc1ccccc1-c1noc2ncnc(Nc3ccccc3C)c12,·,-8.3,3.7,16.7,4.3,-3.9

# High-throughput results as filed in PubChem.
